Inconclusive results are not listed. Active and inactive are the calls of the source. How the source made its calls: active means hit-call score of the fitted dose curve at least 0.9, where 1 is the maximum; inconclusive means response in the unintended direction; inactive means score below 0.9.

The target of assay [1] is Luciferin 4-monooxygenase (Photinus pyralis) (UniProt P08659). In words: CCTE_Simmons_QuantiLum_inhib_2: CCTE's Firefly Luciferase Inhibition Assay, Simmons Lab (AID 2283767).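 On AC50: potency for inhibitors that lower luciferase luminescence relative to DMSO.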 The procedure, abridged:
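Luminescence loss relative to DMSO vehicle defines inhibition; detection reagent containing 150 uM D-luciferin and 147 uM dATP (final, pH 7.8) is injected immediately before each read. Enzyme is preincubated with an 8-point titration (5 nM–87.5 uM final) for 30 min at 37C.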

Assay [2] can be described thus: ACEA_AR_agonist_AUC_viability: ACEA Biosciences xCELLigence Real-Time Cell Analysis on Androgen Receptor Agonism for Viability (AID 2283775).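 On AC50: viability read 80 hours after compound addition.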 The method, boiled down:
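Real-time impedance tracking of 22Rv1 growth, readings every 5 min for 5 h then hourly; area-under-curve viability endpoint at 80 hours, relative to DMSO. Compounds at eight concentrations, 1:4 steps, top 100 uM, n = 2.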

A short description of assay [3]: ACEA_ER_AUC_viability: ACEA Biosciences xCELLigence Real-Time Cell Analysis on Estrogen Receptor Agonism for Viability (AID 2283782).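 Further: continuous compound exposure with impedance area under curve over 80 h; hit means loss of impedance signal meaning reduced cell growth or viability.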 The procedure, abridged: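 T-47D human breast cells in phenol red-free RPMI1640 with 10% charcoal-stripped FBS were dosed with an 8-point 1:4 dilution series from 100 uM top final concentration, in duplicate. Impedance-based growth was followed for 80 h; AUC analysed versus DMSO.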

Assay [4] deals with AR (gene 367) (UniProt P10275). The experiment in a line: ACEA_AR_antagonist_80hr: ACEA Biosciences xCELLigence Real-Time Cell Analysis on Androgen Receptor Antagonism for Proliferation (AID 2283787).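 Further: hits lower the impedance growth signal relative to DMSO.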 The procedure, abridged: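 Impedance readout (RT-CES), 80 h post-dose; loss-of-signal vs DMSO baseline. 22Rv1 cells in assay medium. Compounds: 8-pt 1:4 series, max 100 uM final, up to 0.5% DMSO; n = 2.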

Assay [5] has as its system chicken Androgen Receptor (AR), gene 422165. In words: ATG_chAR_XSP1: Attagene TRANS-FACTORIAL Multi-Species (XSP1) HepG2 Assay for chicken Androgen Receptor (AR) (AID 2283768). The method, boiled down: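 HepG2 cells transiently transfected with multiplexed GAL4-UAS reporter units expressing chimeric chicken AR-Gal4; 3 nM 6-alpha-fluorotestosterone for partial AR stimulation; 24 h after dosing, reporter mRNA by RT-PCR and capillary electrophoresis, gain-of-signal versus DMSO.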

Assay [6] has as its target zebrafish Estrogen Receptor (ESR1), esr1 (gene 259252) (UniProt P57717). In words: ATG_zfER1_XSP1: Attagene TRANS-FACTORIAL Multi-Species (XSP1) HepG2 Assay for zebrafish Estrogen Receptor (ESR1) (AID 2283772). The method, boiled down: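 Reporter mRNA induction, gauged via RT-PCR/capillary electrophoresis fluorescence relative to DMSO controls, in HepG2 cells transiently carrying GAL4-UAS reporter units; 24 h dosing.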

Assay [7] has as its system zebrafish Estrogen Receptor (ESR2B), gene 317733. The experiment in a line: ATG_zfER2b_XSP1: Attagene TRANS-FACTORIAL Multi-Species (XSP1) HepG2 Assay for zebrafish Estrogen Receptor (ESR2B) (AID 2283773). The method, boiled down:
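HepG2 cells transiently transfected with multiple GAL4-UAS reporter units expressing chimeric zebrafish ER2b-Gal4; 24 h chemical exposure with 3 nM 6-alpha-fluorotestosterone present. Reporter mRNA measured by RT-PCR and capillary electrophoresis; gain of signal fitted versus DMSO.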

Assay [8] deals with frog Estrogen Receptor (ESR2), gene 100174814. In words: ATG_frER2_XSP1: Attagene TRANS-FACTORIAL Multi-Species (XSP1) HepG2 Assay for frog Estrogen Receptor (ESR2) (AID 2283774). The procedure, abridged:
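HepG2 cells transiently transfected with GAL4-UAS multiplexed reporter units expressing chimeric NR-Gal4 proteins; reporter mRNA measured 24 h after dosing by RT-PCR, FAM labeling, HpaI digestion and capillary electrophoresis. Gain-of-signal relative to DMSO; 3 nM 6-alpha-fluorotestosterone present.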

Assay [9] is described as follows: ACEA_AR_antagonist_AUC_viability: ACEA Biosciences xCELLigence Real-Time Cell Analysis on Androgen Receptor Antagonism for Viability (AID 2283776).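 Further: 22Rv1 human prostate cancer cells growing on impedance electrode plates; hits lower the growth signal relative to DMSO meaning cytotoxicity.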 The procedure, abridged: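 22Rv1 prostate cells, continuous dosing up to 100 uM final (0.5% DMSO max), duplicate plates. Growth measured by impedance; AUC at 80 h, loss of signal vs DMSO.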
Assay [10] deals with frog Estrogen Receptor (ESR1), gene 398734. The experiment in a line: ATG_frER1_XSP1: Attagene TRANS-FACTORIAL Multi-Species (XSP1) HepG2 Assay for frog Estrogen Receptor (ESR1) (AID 2283777). The method, boiled down: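 Read-out: fluorescent reporter mRNA via RT-PCR, HpaI digestion and capillary electrophoresis, after 24 h chemical exposure of transiently transfected human HepG2 cells expressing exogenous NR-Gal4 chimeras. DMSO served as baseline for positive-direction fitting.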

Assay [11] concerns zebrafish Estrogen Receptor (ESR2A), gene 317734. In words: ATG_zfER2a_XSP1: Attagene TRANS-FACTORIAL Multi-Species (XSP1) HepG2 Assay for zebrafish Estrogen Receptor (ESR2A) (AID 2283778). The procedure, abridged: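 HepG2 cells transiently transfected with multiplexed GAL4-UAS reporter units and chimeric NR-GAL4 receptors; 24 h compound exposure with 3 nM 6-alpha-fluorotestosterone present. Reporter mRNA quantified by RT-PCR and capillary electrophoresis, gain-of-signal fitted relative to DMSO.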

The target in assay [12] is chicken Estrogen Receptor (ESR1), ESR1 (gene 396099) (UniProt P06212). The experiment in a line: ATG_chERa_XSP1: Attagene TRANS-FACTORIAL Multi-Species (XSP1) HepG2 Assay for chicken Estrogen Receptor (ESR1) (AID 2283779). The procedure, abridged:
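HepG2 cells transiently transfected with multiplexed GAL4-UAS reporter units expressing chimeric NR-Gal4 proteins; 3 nM 6-alpha-fluorotestosterone present. Reporter mRNA measured 24 h after dosing by RT-PCR, FAM labelling, HpaI digest and capillary electrophoresis; gain of signal versus DMSO.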

In assay [13] the target is Estrogen receptor (Homo sapiens) (UniProt P03372). The experiment in a line: ATG_hERa_XSP1: Attagene TRANS-FACTORIAL Multi-Species (XSP1) HepG2 Assay for human Estrogen Receptor (ESR1) (AID 2283780). The procedure, abridged:
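HepG2 cells transiently transfected with GAL4-UAS reporter units and chimeric NR-Gal4 constructs; 24 h after dosing, reporter mRNA quantified by RT-PCR and capillary electrophoresis. Medium contained 3 nM 6-alpha-fluorotestosterone; activity fitted as gain-of-signal versus DMSO.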

The test system of assay [14] is turtle Estrogen Receptor (ESR1), gene 101933533. In words: ATG_trERa_XSP1: Attagene TRANS-FACTORIAL Multi-Species (XSP1) HepG2 Assay for turtle Estrogen Receptor (ESR1) (AID 2283781). The method, boiled down: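 HepG2 cells transiently transfected with GAL4-UAS reporter units and chimeric NR-Gal4 constructs, dosed for 24 h with 3 nM 6-alpha-fluorotestosterone present. Reporter mRNA was quantified by RT-PCR, fluorescent labelling and capillary electrophoresis, with gain of signal fitted relative to DMSO.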

In assay [15] the test system is turtle Androgen Receptor (AR), gene 101947425. The experiment in a line: ATG_trAR_XSP1: Attagene TRANS-FACTORIAL Multi-Species (XSP1) HepG2 Assay for turtle Androgen Receptor (AR) (AID 2283786). The method, boiled down: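 HepG2 cells transiently transfected with a turtle AR–GAL4 chimera and GAL4-UAS reporter, co-treated with 3 nM 6-alpha-fluorotestosterone for partial stimulation. Reporter mRNA is quantified at 24 h by RT-PCR and capillary electrophoresis, gain-of-signal versus DMSO.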

Assay [16] addresses Estrogen receptor beta (Homo sapiens) (UniProt Q92731). In words: ATG_hERb_XSP1: Attagene TRANS-FACTORIAL Multi-Species (XSP1) HepG2 Assay for human Estrogen Receptor (ESR2) (AID 2283788). The procedure, abridged:
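Read-out: reporter mRNA induction by RT-PCR, HpaI digestion and capillary electrophoresis fluorescence, fitted in positive direction relative to DMSO baseline. Human liver HepG2 cells expressing ERβ-Gal4 fusion, dosed 24 h, medium containing 3 nM 6-alpha-fluorotestosterone.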

Assay [17] concerns the target AR (gene 367) (UniProt P10275). The experiment in a line: ACEA_AR_agonist_80hr: ACEA Biosciences xCELLigence Real-Time Cell Analysis on Androgen Receptor Agonism for Proliferation (AID 2283783).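 Further: hits increase impedance growth signal above DMSO baseline.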 The procedure, abridged:
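22Rv1 human prostate cancer cells were seeded after preconditioning in assay medium and monitored overnight, then dosed in an eight-point 1:4 dilution series from 100 uM (≤0.5% DMSO). Impedance-based growth was read at 80 h, gain-of-signal versus DMSO.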

Sequence of AR (gene 367) (P10275 whole entry, looked up): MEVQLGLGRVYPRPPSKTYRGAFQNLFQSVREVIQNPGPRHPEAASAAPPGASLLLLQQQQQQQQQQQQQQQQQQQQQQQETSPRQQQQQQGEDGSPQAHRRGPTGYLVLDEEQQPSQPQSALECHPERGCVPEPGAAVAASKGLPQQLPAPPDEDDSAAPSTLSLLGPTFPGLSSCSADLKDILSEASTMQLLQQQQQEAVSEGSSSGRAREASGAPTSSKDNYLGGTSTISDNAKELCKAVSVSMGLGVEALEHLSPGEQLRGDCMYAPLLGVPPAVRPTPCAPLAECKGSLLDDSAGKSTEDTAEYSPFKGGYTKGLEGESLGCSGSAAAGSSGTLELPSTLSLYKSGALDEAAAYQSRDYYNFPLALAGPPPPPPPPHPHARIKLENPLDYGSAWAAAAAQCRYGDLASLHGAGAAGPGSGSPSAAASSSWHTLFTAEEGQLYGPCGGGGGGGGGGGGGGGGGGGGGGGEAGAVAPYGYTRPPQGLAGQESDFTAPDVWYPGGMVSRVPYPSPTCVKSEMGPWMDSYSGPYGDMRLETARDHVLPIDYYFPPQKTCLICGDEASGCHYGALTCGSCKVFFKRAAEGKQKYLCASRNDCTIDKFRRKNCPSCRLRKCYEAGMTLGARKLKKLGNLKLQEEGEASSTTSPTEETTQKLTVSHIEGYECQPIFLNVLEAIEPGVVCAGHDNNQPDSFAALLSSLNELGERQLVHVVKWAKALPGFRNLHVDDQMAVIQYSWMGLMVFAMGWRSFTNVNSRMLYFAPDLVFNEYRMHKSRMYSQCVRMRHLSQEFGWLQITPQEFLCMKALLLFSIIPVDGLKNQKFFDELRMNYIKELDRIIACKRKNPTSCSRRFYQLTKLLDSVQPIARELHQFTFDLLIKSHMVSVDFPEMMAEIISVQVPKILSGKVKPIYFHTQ
Sequence of Luciferin 4-monooxygenase (Photinus pyralis) (P08659 whole entry, looked up): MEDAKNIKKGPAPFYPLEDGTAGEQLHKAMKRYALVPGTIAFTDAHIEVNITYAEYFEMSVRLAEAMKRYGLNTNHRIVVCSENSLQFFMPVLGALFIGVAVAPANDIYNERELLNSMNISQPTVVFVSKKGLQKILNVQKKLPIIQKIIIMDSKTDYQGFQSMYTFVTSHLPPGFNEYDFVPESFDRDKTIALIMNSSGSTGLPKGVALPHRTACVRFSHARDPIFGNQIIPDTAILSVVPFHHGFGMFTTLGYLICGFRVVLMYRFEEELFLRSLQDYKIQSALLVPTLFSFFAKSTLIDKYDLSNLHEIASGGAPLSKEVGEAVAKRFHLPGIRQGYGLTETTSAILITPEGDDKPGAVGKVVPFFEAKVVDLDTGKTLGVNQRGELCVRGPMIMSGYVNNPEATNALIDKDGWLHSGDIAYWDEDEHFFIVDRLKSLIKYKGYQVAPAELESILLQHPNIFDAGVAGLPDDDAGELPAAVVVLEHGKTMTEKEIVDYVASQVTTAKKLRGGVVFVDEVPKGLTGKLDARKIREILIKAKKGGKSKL
Sequence of Estrogen receptor (Homo sapiens) (P03372 whole entry, looked up, the tested form may be a part): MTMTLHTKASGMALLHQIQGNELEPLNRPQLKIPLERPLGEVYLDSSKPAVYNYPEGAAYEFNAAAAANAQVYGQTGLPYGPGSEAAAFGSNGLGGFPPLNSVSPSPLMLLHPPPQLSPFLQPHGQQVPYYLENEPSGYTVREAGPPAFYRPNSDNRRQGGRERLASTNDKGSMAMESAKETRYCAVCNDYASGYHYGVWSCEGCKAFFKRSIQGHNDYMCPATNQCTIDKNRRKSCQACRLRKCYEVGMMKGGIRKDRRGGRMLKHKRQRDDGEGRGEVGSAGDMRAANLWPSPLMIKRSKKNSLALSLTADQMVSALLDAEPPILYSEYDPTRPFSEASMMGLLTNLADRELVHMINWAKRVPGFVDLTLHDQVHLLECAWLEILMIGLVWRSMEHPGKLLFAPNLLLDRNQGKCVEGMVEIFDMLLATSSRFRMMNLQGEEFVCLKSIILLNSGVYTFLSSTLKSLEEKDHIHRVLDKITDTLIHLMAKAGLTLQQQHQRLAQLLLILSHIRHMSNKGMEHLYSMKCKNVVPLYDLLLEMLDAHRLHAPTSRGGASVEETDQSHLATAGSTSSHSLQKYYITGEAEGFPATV
Sequence of Estrogen receptor beta (Homo sapiens) (Q92731 whole entry, looked up, the tested form may be a part): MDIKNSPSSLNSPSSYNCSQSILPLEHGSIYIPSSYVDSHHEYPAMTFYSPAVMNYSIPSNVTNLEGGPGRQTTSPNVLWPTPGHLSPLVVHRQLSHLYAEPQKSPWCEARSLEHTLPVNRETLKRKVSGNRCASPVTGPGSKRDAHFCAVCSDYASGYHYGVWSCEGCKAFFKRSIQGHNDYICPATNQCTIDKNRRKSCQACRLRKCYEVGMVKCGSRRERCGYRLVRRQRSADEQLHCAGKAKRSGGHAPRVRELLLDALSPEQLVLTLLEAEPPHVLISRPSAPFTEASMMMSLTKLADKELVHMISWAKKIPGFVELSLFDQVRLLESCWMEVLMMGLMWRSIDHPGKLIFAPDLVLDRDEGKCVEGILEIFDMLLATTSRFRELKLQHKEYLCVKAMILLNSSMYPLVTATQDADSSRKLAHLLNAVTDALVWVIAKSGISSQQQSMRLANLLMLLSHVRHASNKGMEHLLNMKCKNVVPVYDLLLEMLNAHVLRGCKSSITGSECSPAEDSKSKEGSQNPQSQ
Sequence of zebrafish Estrogen Receptor (ESR1), esr1 (gene 259252) (P57717 whole entry, looked up, the tested form may be a part): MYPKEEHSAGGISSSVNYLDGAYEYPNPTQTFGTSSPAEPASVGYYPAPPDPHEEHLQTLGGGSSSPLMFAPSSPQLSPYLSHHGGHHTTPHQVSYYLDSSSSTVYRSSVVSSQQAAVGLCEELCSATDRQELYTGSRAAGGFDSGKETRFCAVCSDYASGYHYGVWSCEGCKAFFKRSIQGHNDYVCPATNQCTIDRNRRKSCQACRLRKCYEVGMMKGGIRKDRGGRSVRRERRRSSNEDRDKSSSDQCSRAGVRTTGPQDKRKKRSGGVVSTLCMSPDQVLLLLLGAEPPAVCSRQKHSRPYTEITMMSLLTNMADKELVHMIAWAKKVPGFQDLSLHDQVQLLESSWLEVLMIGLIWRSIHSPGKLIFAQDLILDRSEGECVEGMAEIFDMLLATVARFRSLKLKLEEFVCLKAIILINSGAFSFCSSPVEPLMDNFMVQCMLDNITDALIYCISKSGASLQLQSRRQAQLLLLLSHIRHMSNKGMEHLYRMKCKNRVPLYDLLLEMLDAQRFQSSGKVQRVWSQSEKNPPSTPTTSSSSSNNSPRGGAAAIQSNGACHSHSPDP
Sequence of chicken Estrogen Receptor (ESR1), ESR1 (gene 396099) (P06212 whole entry, looked up, the tested form may be a part): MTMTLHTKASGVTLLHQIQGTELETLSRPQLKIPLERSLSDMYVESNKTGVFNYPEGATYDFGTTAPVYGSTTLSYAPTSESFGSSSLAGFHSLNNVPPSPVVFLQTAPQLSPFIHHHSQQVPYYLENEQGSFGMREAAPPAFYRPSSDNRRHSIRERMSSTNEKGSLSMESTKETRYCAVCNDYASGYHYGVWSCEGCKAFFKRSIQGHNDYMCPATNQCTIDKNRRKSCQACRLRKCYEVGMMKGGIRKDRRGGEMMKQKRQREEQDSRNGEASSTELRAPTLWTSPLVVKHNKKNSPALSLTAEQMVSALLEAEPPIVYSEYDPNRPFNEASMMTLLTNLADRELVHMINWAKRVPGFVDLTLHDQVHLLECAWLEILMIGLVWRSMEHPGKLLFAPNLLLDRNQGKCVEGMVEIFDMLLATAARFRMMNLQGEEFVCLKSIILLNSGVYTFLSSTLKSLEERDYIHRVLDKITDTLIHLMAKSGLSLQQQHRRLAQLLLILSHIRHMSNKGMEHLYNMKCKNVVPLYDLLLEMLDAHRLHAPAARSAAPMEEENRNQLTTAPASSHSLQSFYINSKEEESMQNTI

`COc1ccc(-c2ccccc2)cc1NNC(=O)OC(C)C`: the AC50 in assay [1] is 0.556 µM (active). Moreover, the outcome (in [2]; in [3]; in the assay with AR (gene 367) [4]) was inactive.

For `Cc1c(COC(=O)[C@@H]2[C@H](/C=C(\Cl)C(F)(F)F)C2(C)C)cccc1-c1ccccc1`, the outcome in assay [5], in [6], in [11], in [12], in assay [3] and in assay [15] was inactive. Besides, the AC50 is 69.1 µM (active) in assay [7]; 100 µM (active) in [8]; 69.3 µM (active) in [2]; 31.4 µM (active) in [9]; 36.3 µM (active) in assay [10]; 21.8 µM (active) in assay [13]. In addition, the AC50 was 19.8 µM (active) in assay [14] and 100 µM (active) in assay [16].

`CCOP(=S)(OCC)Oc1nc(Cl)n(C(C)C)n1`: the result in assay [1] and in [2] was inactive.

For `C=CCOC(=O)C(C)(C)OC(=O)c1cc(-n2c(=O)cc(C(F)(F)F)n(C)c2=O)ccc1Cl`, the half-maximal activity concentration (AC50) in assay [2] is 50.5 µM (active).

For `Nc1c(Cl)c(F)nc(OCC(=O)O)c1Cl`, the compound was called inactive (in assay [2]; in the assay with AR (gene 367) [17]; in the assay with AR (gene 367) [4]).

For the compound `CO/N=C(/C1=NOCCO1)c1ccccc1Oc1ncnc(Oc2ccccc2Cl)c1F`, the AC50 in assay [2] is 43 µM (active); in assay [9], 55.5 µM (active); in assay [3] it was 91.8 µM (active).

On to `CCCCC(C#N)(Cn1cncn1)c1ccc(Cl)cc1` (centres undefined), for which the concentration at half-maximal activity (AC50) in assay [2] was 83.1 µM (active); in assay [9], 79 µM (active). The compound was called inactive in assay [3].

Turning to `Cc1ccc(N=CN(C)C=Nc2ccc(C)cc2C)c(C)c1`, the AC50 in assay [2] is 14.5 µM (active); in assay [3], 50 µM (active).

As to `OC(c1ccc(Cl)cc1)(c1ccc(Cl)cc1)C(Cl)(Cl)Cl`, the concentration at half-maximal activity (AC50) in assay [2] is 14.5 µM (active); in assay [3] it was 26.4 µM (active).

`Nc1cnn(-c2ccccc2)c(=O)c1Cl`: the outcome in assay [2] and in assay [3] was inactive.

For the compound `CCOC(=O)C(C)OC(=O)c1cc(Oc2ccc(C(F)(F)F)cc2Cl)ccc1[N+](=O)[O-]` (centres undefined), the AC50 in assay [2] is 74 µM (active).

Turning to `C=C(C)CN(CC)c1c([N+](=O)[O-])cc(C(F)(F)F)cc1[N+](=O)[O-]`, the AC50 in assay [2] is 73 µM (active).

With `CN/C(=N\[N+](=O)[O-])NCc1cnc(Cl)s1`, the compound was called inactive in assay [2] and in [9].

Turning to `CCCC(=NOCC)C1=C(O)CC(CC(C)SCC)CC1=O` (centres undefined), the AC50 in assay [2] is 79.5 µM (active). The call in assay [9] and in assay [3] was inactive.

With `CC(C)Nc1nc(Cl)nc(NC(C)C)n1`, in assay [3], the call was inactive.

As for `Cn1c(-c2ccccc2)cc(-c2ccccc2)[n+]1C`, the AC50 is 28.7 µM (active) in assay [2] and 41.7 µM (active) in [9].

For the compound `Clc1cccc(C(Cl)(Cl)Cl)n1`, the result (in assay [2]; in [9]; in assay [3]; with AR (gene 367) [4]) was inactive.

`N#CN=C1SCCN1Cc1ccc(Cl)nc1`: the outcome in assay [2] and in assay [9] was inactive.

As for `COC(=O)c1c(C(F)F)nc(C(F)(F)F)c(C2=NCCS2)c1CC(C)C`, the call (in assay [2]; with AR (gene 367) [4]) was inactive.

The term AC50 denotes the midpoint of the concentration-response curve, whichever way the signal moves.

Source of the values: PubChem BioAssay (EPA / NIEHS).
